About 7,900 targets were measured; listed, in parts, are those with a hit and a random draw of the rest. About 0.6% of all pairs of compound and target were hits.
Legend:
Test in all cases: log2 fold change, soluble protein after heating vs DMSO (PISA); higher = thermal stabilisation; K562 cells, 10 uM, 30 min; active = over 0.2 and 3.5 SD of the protein, either way, in both replicates (recomputed)
[1] = compound: C#Cc1cccc(Nc2ncnc3cc(OCCOC)c(OCCOC)cc23)c1 [erlotinib]
Outline: (§1)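 Aliquots of K562 cells (2×10^6 cells/mL) treated with 10 μM compound for 30 min were heated for 3 min over 48°C-58°C. After pooling and extraction in PBS with 0.5% NP-40 at 4°C, soluble protein from a 21,000xg, 90 min spin was quantified by TMTpro 16plex LC-MS/MS with channel sums equalised. Thermal stability is expressed against control samples, from duplicates, as a log2 fold change.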

[2] = compound: C/C(=N\NC(=O)C1=CC(=CC=C1)S(=O)(=O)N2CCOCC2)/C3=C(C=CC(=C3)Cl)O
Outline: as §1

[3] = compound: C1=CC(=C(C=C1Cl)C2=NC3=NC=CN=C3C(=N2)NC4=CC=NC=C4)F
Outline: as §1

[4] = compound: C1=CC(=CC=C1C2=NC3=C(N2)C=C(C=C3)C(=O)N)OC4=CC=C(C=C4)Cl
Outline: as §1

[5] = compound: C1=CC2=C(C=CC(=C2)/C=C\3/C(=O)NC(=NCC4=CC=CS4)S3)N=C1
Outline: as §1

[6] = compound: C1=CC2=NC=CN=C2C=C1/C=C/3\C(=O)NC(=O)S3
Outline: as §1

[7] = compound: C1=CC=C(C=C1)C2=NC(=C(N2)C3=CC=NC=C3)C4=CC(=C(C=C4)Cl)O
Outline: as §1

[8] = compound: C1=CC=C2C(=C1)C3=NNC4=CC=CC(=C43)C2=O
Outline: as §1

[9] = compound: C1CCN(C1)C(=O)NC2=CC=CC(=C2)NC3=NC=C(C(=N3)NCCC4=CN=CN4)Br
Outline: as §1

[10] = compound: C1CN(CCC1(CC2=CC=C(C=C2)Cl)N)C3=NC=NC4=C3C=CN4
Outline: as §1

Measured: log2 fold change

NDFIP1 (UniProt Q9BT67)
inactive: [1] -0.066 | [2] 0.07 | [3] -0.046 | [4] 0.077 | [5] -0.244 | [6] 0.046 | [7] 0.005 | [8] 0.122 | [9] -0.234 | [10] -0.168

NUP210 (UniProt Q8TEM1)
inactive: [1] 0.021 | [2] 0.004 | [3] 0.06 | [4] -0.004 | [5] 0.011 | [6] 0.015 | [7] -0.018 | [8] -0.186 | [9] -0.009 | [10] 0.012

NDUFB7 (UniProt P17568)
inactive: [1] -0.027 | [2] 0.015 | [3] 0.038 | [4] 0.04 | [5] -0.011 | [6] 0.061 | [7] 0.031 | [8] -0.007 | [9] 0.037 | [10] 0.041

NT5DC1 (UniProt Q5TFE4)
inactive: [1] 0.071 | [2] 0.001 | [3] 0.087 | [4] -0.019 | [5] 0.087 | [6] -0.008 | [7] 0.02 | [8] 0.02 | [9] 0.008 | [10] 0.028

NDUFB10 (UniProt O96000)
inactive: [1] -0.009 | [2] -0.067 | [3] 0.018 | [4] 0.03 | [5] 0.06 | [6] 0.025 | [7] -0.038 | [8] -0.021 | [9] 0.026 | [10] 0.045

MUL1 (UniProt Q969V5)
inactive: [1] 0.015 | [2] 0.038 | [3] 0.073 | [4] -0.004 | [5] 0.026 | [6] 0.069 | [7] 0.095 | [8] 0.034 | [9] -0.025 | [10] 0.005

OGFOD1 (UniProt Q8N543)
UniProt Q8N543, sequence (Q8N543 whole entry, looked up): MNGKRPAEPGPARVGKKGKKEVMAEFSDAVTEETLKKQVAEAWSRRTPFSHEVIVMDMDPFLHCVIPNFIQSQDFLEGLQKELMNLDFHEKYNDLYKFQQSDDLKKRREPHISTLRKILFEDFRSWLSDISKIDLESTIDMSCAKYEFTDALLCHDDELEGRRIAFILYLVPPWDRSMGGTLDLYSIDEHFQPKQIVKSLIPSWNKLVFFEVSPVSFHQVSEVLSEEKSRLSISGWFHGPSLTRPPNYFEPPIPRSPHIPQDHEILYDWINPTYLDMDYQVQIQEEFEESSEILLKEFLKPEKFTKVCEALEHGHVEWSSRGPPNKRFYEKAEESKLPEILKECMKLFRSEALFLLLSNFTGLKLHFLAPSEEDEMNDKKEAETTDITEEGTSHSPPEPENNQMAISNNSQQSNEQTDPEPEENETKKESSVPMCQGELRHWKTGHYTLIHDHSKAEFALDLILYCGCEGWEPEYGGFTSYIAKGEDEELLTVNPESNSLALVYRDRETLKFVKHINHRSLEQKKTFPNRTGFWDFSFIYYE
inactive: [1] 0.043 | [2] -0.18 | [3] 0.02 | [4] 0.007 | [5] 0.015 | [6] 0.11 | [7] -0.01 | [8] 0.014 | [9] 0.007 | [10] 0.03

NME1 isoform 2 (UniProt P15531)
inactive: [1] 0.034 | [2] -0.015 | [3] 0.038 | [4] 0.092 | [5] 0.063 | [6] -0.05 | [7] -0.048 | [8] -0.001 | [9] 0.032 | [10] 0.074

NUDCD2 (UniProt Q8WVJ2)
UniProt Q8WVJ2, sequence (Q8WVJ2 whole entry, looked up): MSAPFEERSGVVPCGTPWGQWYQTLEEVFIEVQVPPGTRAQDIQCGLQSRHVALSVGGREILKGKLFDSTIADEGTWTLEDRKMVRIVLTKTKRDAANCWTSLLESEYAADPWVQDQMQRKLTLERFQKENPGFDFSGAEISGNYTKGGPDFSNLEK
inactive: [1] 0.054 | [2] -0.003 | [3] 0.019 | [4] -0.071 | [5] 0.025 | [6] 0.018 | [7] -0.014 | [8] 0.012 | [9] -0.107 | [10] -0.08

MSH2 (UniProt P43246)
inactive: [1] 0.038 | [2] 0.109 | [3] 0.066 | [4] -0.004 | [5] 0.037 | [6] 0.025 | [7] -0.016 | [8] 0.035 | [9] -0.064 | [10] -0.059

NUMA1 (UniProt Q14980)
UniProt Q14980, sequence (Q14980 whole entry, looked up): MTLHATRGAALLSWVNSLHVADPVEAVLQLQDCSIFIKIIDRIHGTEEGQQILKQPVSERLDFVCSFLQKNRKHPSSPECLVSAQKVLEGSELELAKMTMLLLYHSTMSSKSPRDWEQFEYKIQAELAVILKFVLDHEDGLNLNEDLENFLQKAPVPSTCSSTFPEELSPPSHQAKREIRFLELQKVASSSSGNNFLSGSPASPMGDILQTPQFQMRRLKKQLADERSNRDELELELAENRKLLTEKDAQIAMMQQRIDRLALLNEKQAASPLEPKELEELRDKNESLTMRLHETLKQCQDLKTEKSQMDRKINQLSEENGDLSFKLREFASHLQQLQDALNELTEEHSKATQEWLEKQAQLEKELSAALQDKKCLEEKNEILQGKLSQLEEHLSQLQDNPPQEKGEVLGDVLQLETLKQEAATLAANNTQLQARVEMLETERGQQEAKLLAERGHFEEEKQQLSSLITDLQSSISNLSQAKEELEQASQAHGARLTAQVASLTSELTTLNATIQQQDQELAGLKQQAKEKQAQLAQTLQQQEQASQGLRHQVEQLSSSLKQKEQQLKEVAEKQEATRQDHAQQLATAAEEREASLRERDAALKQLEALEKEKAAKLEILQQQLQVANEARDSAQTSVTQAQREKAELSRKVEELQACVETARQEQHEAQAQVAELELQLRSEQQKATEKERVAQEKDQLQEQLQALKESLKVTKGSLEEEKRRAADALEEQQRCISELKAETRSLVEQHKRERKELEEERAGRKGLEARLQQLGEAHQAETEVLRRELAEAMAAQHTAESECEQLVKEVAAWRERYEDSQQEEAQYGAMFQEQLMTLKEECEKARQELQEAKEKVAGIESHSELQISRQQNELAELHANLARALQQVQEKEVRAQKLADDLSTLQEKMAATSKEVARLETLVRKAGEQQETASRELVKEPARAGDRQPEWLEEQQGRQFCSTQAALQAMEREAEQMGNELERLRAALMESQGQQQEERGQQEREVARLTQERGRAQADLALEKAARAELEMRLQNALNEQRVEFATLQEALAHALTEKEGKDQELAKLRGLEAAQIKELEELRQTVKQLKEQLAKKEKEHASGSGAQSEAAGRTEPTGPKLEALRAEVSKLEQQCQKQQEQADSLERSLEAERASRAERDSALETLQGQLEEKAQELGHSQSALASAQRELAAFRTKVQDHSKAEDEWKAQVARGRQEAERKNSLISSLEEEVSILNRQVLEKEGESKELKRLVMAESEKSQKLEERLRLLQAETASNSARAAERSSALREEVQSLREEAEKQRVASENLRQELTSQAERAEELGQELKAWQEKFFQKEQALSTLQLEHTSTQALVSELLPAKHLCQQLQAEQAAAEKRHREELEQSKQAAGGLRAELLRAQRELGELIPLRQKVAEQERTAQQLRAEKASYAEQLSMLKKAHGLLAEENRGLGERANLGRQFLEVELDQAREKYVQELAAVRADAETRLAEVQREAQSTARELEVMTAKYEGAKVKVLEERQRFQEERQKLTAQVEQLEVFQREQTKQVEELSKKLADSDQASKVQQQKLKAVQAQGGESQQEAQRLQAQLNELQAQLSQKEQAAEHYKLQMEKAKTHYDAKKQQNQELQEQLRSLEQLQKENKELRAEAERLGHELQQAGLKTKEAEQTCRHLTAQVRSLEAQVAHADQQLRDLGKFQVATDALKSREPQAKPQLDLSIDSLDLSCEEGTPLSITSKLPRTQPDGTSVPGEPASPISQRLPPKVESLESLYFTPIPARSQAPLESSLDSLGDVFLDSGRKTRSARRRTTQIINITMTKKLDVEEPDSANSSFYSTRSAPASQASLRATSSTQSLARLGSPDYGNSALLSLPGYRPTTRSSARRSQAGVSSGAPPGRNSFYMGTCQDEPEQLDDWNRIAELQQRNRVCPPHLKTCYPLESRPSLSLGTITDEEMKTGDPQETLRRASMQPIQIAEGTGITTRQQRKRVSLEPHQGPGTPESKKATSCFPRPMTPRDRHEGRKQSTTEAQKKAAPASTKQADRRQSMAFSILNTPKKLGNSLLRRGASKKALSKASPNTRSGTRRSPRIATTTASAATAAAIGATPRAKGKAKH
inactive: [1] -0.03 | [2] -0.006 | [3] -0.109 | [4] 0.017 | [5] 0.02 | [6] 0.019 | [7] 0.031 | [8] -0.054 | [9] -0.055 | [10] -0.211

NUDT21 (UniProt O43809)
inactive: [1] -0.02 | [2] 0.07 | [3] -0.127 | [4] 0.047 | [5] -0.035 | [6] -0.015 | [7] -0.026 | [8] 0.008 | [9] 0.003 | [10] -0.089

NHLRC2 (UniProt Q8NBF2)
UniProt Q8NBF2, sequence (Q8NBF2 whole entry, looked up): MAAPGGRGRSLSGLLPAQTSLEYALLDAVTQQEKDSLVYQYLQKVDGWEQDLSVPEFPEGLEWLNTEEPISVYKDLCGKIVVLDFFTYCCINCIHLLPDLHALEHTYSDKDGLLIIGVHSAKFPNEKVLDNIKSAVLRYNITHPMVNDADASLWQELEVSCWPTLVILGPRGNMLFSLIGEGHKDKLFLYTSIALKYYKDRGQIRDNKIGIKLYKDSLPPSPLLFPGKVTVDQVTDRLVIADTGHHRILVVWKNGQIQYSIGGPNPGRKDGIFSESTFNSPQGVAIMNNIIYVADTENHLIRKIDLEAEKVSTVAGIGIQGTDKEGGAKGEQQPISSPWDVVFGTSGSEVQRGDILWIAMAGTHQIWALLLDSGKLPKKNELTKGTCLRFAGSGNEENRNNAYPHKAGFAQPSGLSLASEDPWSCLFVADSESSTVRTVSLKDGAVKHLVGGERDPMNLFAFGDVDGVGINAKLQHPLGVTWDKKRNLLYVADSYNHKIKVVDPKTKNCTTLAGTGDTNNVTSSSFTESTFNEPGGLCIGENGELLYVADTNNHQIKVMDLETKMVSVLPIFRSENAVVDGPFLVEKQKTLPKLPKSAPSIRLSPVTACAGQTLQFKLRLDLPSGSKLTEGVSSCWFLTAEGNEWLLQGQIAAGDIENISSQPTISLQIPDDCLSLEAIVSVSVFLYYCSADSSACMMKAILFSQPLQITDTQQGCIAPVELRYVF
inactive: [1] 0.035 | [2] 0 | [3] -0.059 | [4] 0.057 | [5] 0.065 | [6] -0.074 | [7] -0.114 | [8] 0.042 | [9] 0.051 | [10] 0.001

MND1 (UniProt Q9BWT6)
inactive: [1] -0.068 | [2] 0.034 | [3] -0.003 | [4] -0.002 | [5] -0.011 | [6] 0.015 | [7] -0.019 | [8] 0.009 | [9] -0.081 | [10] -0.017

NTMT1 (UniProt Q9BV86)
UniProt Q9BV86, sequence (Q9BV86 whole entry, looked up): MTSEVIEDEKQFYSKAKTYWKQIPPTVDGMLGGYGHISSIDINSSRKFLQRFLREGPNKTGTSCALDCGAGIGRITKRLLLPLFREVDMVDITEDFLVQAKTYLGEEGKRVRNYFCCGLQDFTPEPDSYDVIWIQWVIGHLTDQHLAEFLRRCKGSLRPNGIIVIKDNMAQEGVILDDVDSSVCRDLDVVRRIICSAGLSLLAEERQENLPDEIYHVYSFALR
inactive: [1] 0.039 | [2] 0.13 | [3] 0.086 | [4] 0.002 | [5] 0.039 | [6] 0.032 | [7] 0.006 | [8] 0.086 | [9] -0.101 | [10] 0.151

NQO1 (UniProt P15559)
active: [8] 0.269
inactive: [1] -0.064 | [2] 0.037 | [3] 0.089 | [4] -0.002 | [5] -0.06 | [6] -0.005 | [7] -0.014 | [9] -0.015 | [10] 0.065

MYL12B (UniProt O14950)
UniProt O14950, sequence (O14950 whole entry, looked up): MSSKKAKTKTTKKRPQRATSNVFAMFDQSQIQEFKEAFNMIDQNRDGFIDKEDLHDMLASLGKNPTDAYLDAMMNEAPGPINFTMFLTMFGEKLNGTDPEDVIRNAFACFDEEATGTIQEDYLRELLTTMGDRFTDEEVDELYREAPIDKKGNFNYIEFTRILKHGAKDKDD
inactive: [1] 0.016 | [2] 0.091 | [3] 0.02 | [4] 0.006 | [5] -0.072 | [6] -0.019 | [7] 0.157 | [8] 0.023 | [9] -0.045 | [10] 0.005

MRPS10 (UniProt P82664)
inactive: [1] -0.036 | [2] -0.089 | [3] -0.103 | [4] 0.048 | [5] 0.102 | [6] 0.023 | [7] -0.037 | [8] 0.04 | [9] 0.001 | [10] -0.012

MON2 isoform 5 (UniProt Q7Z3U7)
inactive: [1] 0.034 | [2] 0.034 | [3] 0.072 | [4] -0.019 | [5] 0.016 | [6] 0.015 | [7] 0.015 | [8] 0.007 | [9] -0.019 | [10] 0.004

PACS1 (UniProt Q6VY07)
inactive: [1] 0.027 | [2] 0.036 | [3] -0.049 | [4] 0.01 | [5] 0.016 | [6] -0.077 | [7] -0.039 | [8] -0.084 | [9] -0.048 | [10] -0.063

NPEPPS (UniProt P55786)
inactive: [1] 0.002 | [2] 0.058 | [3] 0.054 | [4] -0.027 | [5] 0.061 | [6] 0.002 | [7] 0.005 | [8] 0.035 | [9] -0.009 | [10] 0.045

MRPS24 (UniProt Q96EL2)
inactive: [1] -0.175 | [2] 0.022 | [3] -0.032 | [4] 0.062 | [5] 0.016 | [6] -0.02 | [7] 0.01 | [8] 0.039 | [9] 0.071 | [10] -0.1

NMU (UniProt P48645)
inactive: [1] -0.003 | [2] 0.072 | [3] -0.02 | [4] 0.063 | [5] -0.123 | [6] 0.094 | [7] -0.129 | [8] -0.018 | [9] 0.025 | [10] 0.133

NEDD4 isoform 4 (UniProt P46934)
inactive: [1] -0.024 | [2] 0.067 | [3] 0.048 | [4] -0.011 | [5] 0.052 | [6] 0.066 | [7] 0.048 | [8] -0.001 | [9] 0.003 | [10] -0.053

NDUFB8 (UniProt O95169)
inactive: [1] -0.026 | [2] -0.047 | [3] 0.129 | [4] 0.005 | [5] 0.033 | [6] 0.087 | [7] -0.026 | [8] 0.07 | [9] -0.008 | [10] 0.06

MTHFD1 (UniProt P11586)
UniProt P11586, sequence (P11586 whole entry, looked up): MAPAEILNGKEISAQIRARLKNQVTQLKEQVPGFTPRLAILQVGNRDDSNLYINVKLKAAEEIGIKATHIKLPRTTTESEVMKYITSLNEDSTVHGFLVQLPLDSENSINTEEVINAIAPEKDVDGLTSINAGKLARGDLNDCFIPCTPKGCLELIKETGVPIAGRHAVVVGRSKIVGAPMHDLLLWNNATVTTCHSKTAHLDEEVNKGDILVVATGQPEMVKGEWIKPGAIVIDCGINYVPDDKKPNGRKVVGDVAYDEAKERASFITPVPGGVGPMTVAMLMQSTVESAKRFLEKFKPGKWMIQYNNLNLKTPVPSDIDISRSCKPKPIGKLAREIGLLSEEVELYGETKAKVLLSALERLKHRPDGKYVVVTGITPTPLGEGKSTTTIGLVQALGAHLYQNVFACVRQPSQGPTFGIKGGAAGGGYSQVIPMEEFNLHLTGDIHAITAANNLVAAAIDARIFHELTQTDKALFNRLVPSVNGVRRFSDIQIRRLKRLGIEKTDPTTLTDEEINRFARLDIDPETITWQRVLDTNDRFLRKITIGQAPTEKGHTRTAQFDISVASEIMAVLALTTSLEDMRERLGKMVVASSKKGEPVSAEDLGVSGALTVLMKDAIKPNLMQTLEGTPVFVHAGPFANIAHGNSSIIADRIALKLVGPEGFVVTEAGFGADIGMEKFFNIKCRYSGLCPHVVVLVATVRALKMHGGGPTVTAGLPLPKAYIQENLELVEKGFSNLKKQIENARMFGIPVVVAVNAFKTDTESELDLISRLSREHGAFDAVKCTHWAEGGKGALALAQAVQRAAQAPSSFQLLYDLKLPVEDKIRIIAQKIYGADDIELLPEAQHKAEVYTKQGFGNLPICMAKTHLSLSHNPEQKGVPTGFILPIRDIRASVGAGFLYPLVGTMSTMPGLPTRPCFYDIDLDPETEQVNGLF
inactive: [1] 0.06 | [2] 0.058 | [3] 0.074 | [4] -0.019 | [5] 0.019 | [6] -0.021 | [7] 0.05 | [8] 0.01 | [9] 0.013 | [10] 0.032

ORC5 (UniProt O43913)
inactive: [1] 0.089 | [2] 0.177 | [4] 0.046 | [5] 0.05 | [6] 0.062 | [7] 0.031 | [8] 0.01 | [9] -0.13 | [10] -0.026

MLST8 (UniProt Q9BVC4)
inactive: [1] -0.021 | [2] 0.049 | [3] -0.004 | [4] 0.102 | [5] 0.116 | [6] -0.026 | [8] -0.111 | [9] -0.035 | [10] -0.105

NPM3 (UniProt O75607)
UniProt O75607, sequence (O75607 whole entry, looked up): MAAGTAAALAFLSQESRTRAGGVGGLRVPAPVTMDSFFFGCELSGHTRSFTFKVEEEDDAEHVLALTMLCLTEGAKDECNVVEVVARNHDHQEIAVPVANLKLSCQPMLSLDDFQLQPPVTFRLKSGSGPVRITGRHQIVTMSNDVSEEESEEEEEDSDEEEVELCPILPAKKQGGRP
inactive: [1] -0.083 | [2] -0.104 | [4] 0.02 | [5] -0.184 | [6] 0.04 | [7] -0.025 | [8] -0.022 | [9] -0.054 | [10] -0.087

OTULIN (UniProt Q96BN8)
inactive: [1] -0.023 | [2] 0.054 | [3] 0.091 | [4] -0.143 | [5] 0.066 | [6] 0.06 | [7] -0.027 | [8] 0.039 | [9] -0.042 | [10] -0.086

Source: the supplement of paper PMC10849652
